For assay [1], the target named is NAD(+) hydrolase SARM1 (Homo sapiens) (UniProt Q6SZW1). The experiment in a line: SARM1 TIR NADase inhibitors, cell lysate, NAD-Glo luminescence (AID 1508614;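 active = compound whose remaining NAD level is above about 45 nM, limit read from the data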;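 note: higher remaining NAD means stronger inhibition of SARM1 NADase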). To be noted: SAM-TIR HEK293T lysate NADase, at 1 µM, stronger effect = higher value.
The nature of assay [2]: hESC survival regulators, cell-based (AID 493140).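 Note: cells exposed to compounds for four days before counting.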 To be noted: human embryonic stem cell survival screen; stronger effect = higher value.
The subject of assay [3] is Aerobactin synthetase IucA (Klebsiella pneumoniae). As to the kind of experiment: IucA aerobactin synthetase inhibitors, biochemical, Tocris library, absorbance (AID 1345561).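 Note: 100% = enzyme without compound and 0% = no enzyme.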 The following applies: purified IucA enzyme assay, absorbance (OD) read-out; stronger effect = lower value;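 tested at 8 µM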.
Assay [4] can be described thus: circadian clock period modulators, cell-based, LOPAC library, luminescence reporter (AID 2774).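 Note: values are relative to mean of DMSO wells on each plate.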 To be noted: circadian reporter cells, at 7 µM, actives lie on both sides.
Assay [5] concerns Hepatitis C virus NS3 helicase. As to the kind of experiment: HCV NS3 helicase inhibitors, primary screen, biochemical, fluorescence polarization, LOPAC1280 library (AID 687035; in the data active = inhibition above about 37%). The following applies: Purified HCV NS3 helicase, Cy5-dT15 ssDNA binding fluorescence polarization; stronger effect = higher value; concentration not given here.
A short description of assay [6]: Cy5 fluorescence quenching or enhancement artefacts, artefact control for HCV NS3 helicase inhibitor project, biochemical, LOPAC1280 (AID 687037). The following applies: Cy5-DNA-NS3h complex fluorescence interference counterscreen.
A short description of assay [7]: phospholipid biosynthesis inhibitors in animal cells, primary screen, cell-based, LOPAC library, screen 4 (AID 1347384). To be noted: phospholipid biosynthesis inhibition screen, at 10 µM.
The nature of assay [8]: growth inhibition of DIPG glioma cells, dose response, cell-based, JHH-DIPG-1, MIPE4.0, CellTiter-Glo, qHTS (AID 1347062; cut-off not given, nearly all actives have AC50 up to about 27 µM;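 for AC50: cells exposed to compound for two days before readout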). The following applies: JHH-DIPG-1 viability, CellTiter-Glo ATP luminescence.
The nature of assay [9]: growth inhibition of DIPG glioma cells, dose response, cell-based, SU-DIPG-XVII, MIPE5.0, CellTiter-Glo, qHTS (AID 1347060; cut-off not given, nearly all actives have AC50 up to about 26 µM;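 for AC50: cells exposed to compound for 48 hours before viability readout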). The following applies: SU-DIPG-XVII viability, CellTiter-Glo ATP luminescence.
Assay [10] can be described thus: SU-DIPG-XXV glioma cell viability, MIPE5.0 library, qHTS (AID 1347068; cut-off not given, nearly all actives have IC50 up to about 30 µM;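 for IC50: cells exposed to compound for 48 hours before viability readout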).
The nature of assay [11]: survival rescue of mitochondrial mutant cells in low glucose, primary screen, MELAS cybrids, Rieske KO mouse fibroblasts, CellTiter-Glo (AID 1508586;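 active = mean z-score across replicates of 1.96 or higher in either the MELAS or the Rieske mutant cell line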;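 note: z relative to plate mean and SD of compound and empty wells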).
A short description of assay [12]: viability loss in pontine glioma line – cell-based, SU-DIPG-XXV, MIPE5.0, CellTiter-Glo, qHTS, dose response (AID 1347065; cut-off not given, nearly all actives have AC50 up to about 26 µM;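 note: cells exposed to compound for 48 hours before ATP readout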). The following applies: CellTiter-Glo ATP luminescence.
[13] abbreviates: MELAS cybrid survival, CellTiter-Glo 48 h, stronger effect = higher value.
The mark [14] stands for this setting: Rieske KO mouse fibroblast survival, CellTiter-Glo 72 h.

Each structure is given as a SMILES string. Several values for one entry are separate records, joined by “and”; a condition that tells them apart may be missing. Equal entries are not always repeated. Records with an inconclusive call do not appear. Activity calls are given as the source filed them. Unless noted, the rule behind the calls is not given here.

Chain of NAD(+) hydrolase SARM1 (Homo sapiens) (Q6SZW1 whole entry, looked up): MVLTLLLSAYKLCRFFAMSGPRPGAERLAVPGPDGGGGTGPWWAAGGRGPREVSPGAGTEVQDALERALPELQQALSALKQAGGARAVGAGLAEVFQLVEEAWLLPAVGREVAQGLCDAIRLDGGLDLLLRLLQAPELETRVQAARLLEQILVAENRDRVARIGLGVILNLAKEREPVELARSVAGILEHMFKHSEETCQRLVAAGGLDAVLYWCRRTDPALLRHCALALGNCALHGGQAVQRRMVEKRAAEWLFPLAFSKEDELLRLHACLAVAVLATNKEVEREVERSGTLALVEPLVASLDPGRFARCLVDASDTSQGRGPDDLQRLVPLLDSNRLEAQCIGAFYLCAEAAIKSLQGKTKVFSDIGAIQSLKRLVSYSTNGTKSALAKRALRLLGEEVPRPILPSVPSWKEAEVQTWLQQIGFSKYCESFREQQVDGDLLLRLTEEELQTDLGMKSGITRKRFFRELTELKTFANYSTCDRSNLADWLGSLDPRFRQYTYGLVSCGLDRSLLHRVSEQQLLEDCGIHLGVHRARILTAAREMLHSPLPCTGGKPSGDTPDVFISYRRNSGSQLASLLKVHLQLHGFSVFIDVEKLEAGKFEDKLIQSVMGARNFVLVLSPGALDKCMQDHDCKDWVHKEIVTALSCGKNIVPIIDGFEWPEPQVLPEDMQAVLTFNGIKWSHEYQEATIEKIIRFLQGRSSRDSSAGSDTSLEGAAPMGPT

For the compound `Cc1c(O)c(=O)ccn1C`, the remaining NAD in assay [1] was 10 nM (inactive).

For the compound `COc1cccc2c1C(=O)c1c(O)c3c(c(O)c1C2=O)C[C@@](O)(C(C)=O)C[C@@H]3OC1CC(N)C(O)C(C)O1` (some centres undefined), the survival in assay [2] is 2.17 (inactive). Besides, in [3], the remaining activity was 110% (inactive).

In the case of `CN1CCN(c2nc3cc(C(F)(F)F)ccc3n3cccc23)CC1`, the period change in assay [4] was -0.085 h (inactive). Also, in assay [5], the inhibition was -3% (inactive). In addition, the fluorescence ratio (interference) in assay [6] is 1 (inactive). The outcome in assay [7] was inactive.

On to `C#C[C@]1(O)CC[C@H]2[C@@H]3CCC4=Cc5oncc5CC4(C)[C@H]3CCC21C` (some centres undefined), for which the period change in assay [4] is 0.035 h (inactive). In assay [5], the inhibition is 0% (inactive). The fluorescence ratio (interference) in assay [6] is 1 (inactive). Also, the result in assay [7] was inactive.

`CC[C@]1(O)CC2CN(CCc3c([nH]c4ccccc34)[C@@](C(=O)OC)(c3cc4c(cc3OC)N(C)[C@H]3[C@@](O)(C(N)=O)[C@H](O)[C@]5(CC)C=CCN6CC[C@]43[C@@H]65)C2)C1` (some centres undefined): the AC50 in assay [8] is 46.9 nM (active).

With `CO/N=C(/C(=O)N[C@@H]1C(=O)N2C(C(=O)O)=C(COC(N)=O)CS[C@H]12)c1ccco1`, the survival in [2] was 3.92 (inactive).

With `CS(=O)(=O)c1ccc(-c2cc(Br)sc2-c2ccc(F)cc2)cc1`, the remaining activity in assay [3] was 111% (inactive).

Consider `CN1[C@@H](CC(=O)c2ccccc2)CCC[C@H]1C[C@H](O)c1ccccc1`, for which the period change in assay [4] is -0.145 h (inactive). Further, the survival in assay [2] was 11.3 (inactive). In assay [5], the inhibition was 0% (inactive). Besides, the fluorescence ratio (interference) in assay [6] was 1 (inactive). In assay [3], the remaining activity is 122% (inactive). Moreover, the call in [7] was inactive.

Turning to `COc1cc([C@@H]2c3cc4c(cc3[C@@H](O[C@@H]3O[C@@H]5CO[C@@H](C)O[C@H]5[C@H](O)[C@H]3O)[C@H]3COC(=O)[C@H]23)OCO4)cc(OC)c1O`, in assay [9], the AC50 is 1660 nM (active). Besides, the compound was called inactive in [8] and in assay [10]. The z-score in assay [11] (setting [13]) was -0.423 (inactive) and -1.1 (inactive); in assay [11] (setting [14]) it was -0.861 and 0.337.

`CC(=O)N1CCN(c2ccc(OC[C@H]3CO[C@](Cn4ccnc4)(c4ccc(Cl)cc4Cl)O3)cc2)CC1`: the period change in assay [4] was -0.195 h (inactive). In addition, the survival in [2] is 3.25 (inactive). The inhibition in [5] is -5% (inactive). Also, in [6], the fluorescence ratio (interference) is 1 (inactive). In addition, the remaining activity in assay [3] was 114% (inactive). Further, the result in [9] and in assay [7] was inactive. The AC50 in assay [8] was 23500 nM (active). For the same compound, the z-score in assay [11] (setting [13]) is 1.22 (inactive) and -0.0928 (inactive); in assay [11] (setting [14]), 0.853 and 1.14.

As for `CN1CCc2cc(Cl)c(O)cc2[C@@H](c2ccccc2)C1`, the period change in assay [4] was 0.17 h (inactive). The inhibition in assay [5] was -1% (inactive). Further, the fluorescence ratio (interference) in assay [6] is 1 (inactive). For the same compound, the remaining activity in assay [3] was 107% (inactive). Also, the result in [7] was inactive.

For the compound `COCC1=C(C(=O)OC(C)OC(=O)OC(C)C)N2C(=O)[C@@H](NC(=O)/C(=N\OC)c3csc(N)n3)[C@H]2SC1` (some centres undefined), the results for the z-score in [11] (setting [13]) and in [11] (setting [14]) were -0.0637 (inactive) and -0.177, respectively. The remaining NAD in assay [1] is 10 nM (inactive).

As for `CCCCC[C@H](O)/C=C/[C@H]1[C@H](O)CC(=O)[C@@H]1CCCCCCC(=O)O`, the survival in [2] is 35.2 (inactive) and 136 (inactive). Further, in assay [3], the remaining activity was 115% (inactive). Moreover, the compound was classed as inactive in assay [9], in assay [8], in assay [12] and in assay [10]. The z-score is -0.41 (inactive) and -0.106 (inactive) in assay [11] (setting [13]); -0.367 and -0.604 in assay [11] (setting [14]).

Turning to `Cc1sc(N)c(C(=O)c2cccc(C(F)(F)F)c2)c1C`, the remaining activity in assay [3] was 120% (inactive).

With `COc1cccc2c1C(=O)c1c(O)c3c(c(O)c1C2=O)C[C@@](O)(C(=O)CO)C[C@@H]3O[C@H]1C[C@H](N)[C@@H](O)[C@H](C)O1`, the concentration at half-maximal activity (AC50) in assay [9] was 332 nM (active); in assay [8], 372 nM (active); in [12] it was 1180 nM (active). Moreover, the IC50 in assay [10] is 9340 nM (active). Besides, the remaining NAD in assay [1] was 10 nM (inactive).

For `CN1CCN2c3ncccc3Cc3ccccc3C2C1` (centres undefined), the remaining activity in assay [3] was 106% (inactive). Besides, the compound was called inactive in assay [9], in assay [8], in [12] and in assay [10]. Further, the z-score in [11] (setting [13]) is 0.00763 (inactive) and -0.808 (inactive); in [11] (setting [14]), 0.866 and 0.0762.

These data come from PubChem BioAssay.
